Data on two compounds can be found in PubChem BioAssay AID1259319 (Sanford-Burnham Center for Chemical Genomics, 2017).

SMILES strings stand for the structures. The campaign covered roughly 3,000 compounds. About 1,800 (60%) were called active.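 Rule for the calls: active = activation at or above a set limit, or at least 3 SD above the negative control mean; inactive = the rest.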 The set was probably picked from earlier hits. The list is a sample of the results.

In the assay the target is Nuclear receptor subfamily 1 group D member 1 (Homo sapiens) (UniProt P20393). Kind of assay: Rev-erbα–DNA interaction modulation, retest – biochemical, FITC-DNA, fluorescence polarization, single point, confirmation (AID 1259319).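 Note: 0% = 35 nM protein with DMSO and 100% = 750 nM protein high control.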 The following applies: Rev-erb alpha FITC-DNA binding, 90 min, at 25 µM, active compounds read high.
Chain of Nuclear receptor subfamily 1 group D member 1 (Homo sapiens) (P20393 whole entry, looked up): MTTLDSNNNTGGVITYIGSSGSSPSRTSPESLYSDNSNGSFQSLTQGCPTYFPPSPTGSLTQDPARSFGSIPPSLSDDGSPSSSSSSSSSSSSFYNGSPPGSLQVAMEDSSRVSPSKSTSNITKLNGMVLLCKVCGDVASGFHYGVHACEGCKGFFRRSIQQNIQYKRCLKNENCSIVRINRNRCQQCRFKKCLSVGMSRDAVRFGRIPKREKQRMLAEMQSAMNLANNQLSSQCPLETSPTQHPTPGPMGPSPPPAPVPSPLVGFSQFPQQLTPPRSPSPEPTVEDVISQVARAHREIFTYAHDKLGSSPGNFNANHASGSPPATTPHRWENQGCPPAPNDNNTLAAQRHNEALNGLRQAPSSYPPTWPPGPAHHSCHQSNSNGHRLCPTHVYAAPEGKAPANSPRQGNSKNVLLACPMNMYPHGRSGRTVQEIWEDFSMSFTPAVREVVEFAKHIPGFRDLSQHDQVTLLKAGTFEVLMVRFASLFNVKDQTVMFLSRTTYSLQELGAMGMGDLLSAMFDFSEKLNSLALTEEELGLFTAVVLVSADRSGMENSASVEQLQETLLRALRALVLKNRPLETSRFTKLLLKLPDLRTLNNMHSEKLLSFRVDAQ
For `COc1ccccc1N=Nc1c(O)[nH]c(=S)[nH]c1=O`, the activation was 41% (active). The figure for `COC(=O)CN(CCCl)P1(=O)OCCCN1CCCl` (configuration not stated) is -6.07% (inactive).
